# In article PMC5540273 (PLoS ONE, 2017):
# Key:
# Conditions in all cases: concentration: 1 μM, replicates: in singlicate; n = 1
# DLK = tested on: T1, DLK
# T1 construct: gene MAP3K12
# DMPK2 = tested on: T2, DMPK2
# T2 construct: gene CDC42BPG
# DMPK = tested on: DMPK
# DRAK1 = tested on: T3, DRAK1
# T3 construct: gene STK17A
# DRAK2 = tested on: T4, DRAK2
# T4 construct: gene STK17B
# DYRK1A = tested on: DYRK1A
# DYRK1B = tested on: DYRK1B
# DYRK2 = tested on: DYRK2
# EGFR = tested on: EGFR
# EIF2AK1 = tested on: EIF2AK1
# EPHA1 = tested on: EPHA1
# EPHA2 = tested on: EPHA2
# EPHA3 = tested on: EPHA3
# EPHA4 = tested on: EPHA4
# EPHA5 = tested on: EPHA5
# EPHA6 = tested on: EPHA6
# EPHA7 = tested on: EPHA7
# EPHA8 = tested on: EPHA8
# EPHB1 = tested on: EPHB1
# EPHB2 = tested on: EPHB2
# 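Also: KINOMEscan kinase panel screen.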
SMILES,%Inh (DLK),%Inh (DMPK2),%Inh (DMPK),%Inh (DRAK1),%Inh (DRAK2),%Inh (DYRK1A),%Inh (DYRK1B),%Inh (DYRK2),%Inh (EGFR),%Inh (EIF2AK1),%Inh (EPHA1),%Inh (EPHA2),%Inh (EPHA3),%Inh (EPHA4),%Inh (EPHA5),%Inh (EPHA6),%Inh (EPHA7),%Inh (EPHA8),%Inh (EPHB1),%Inh (EPHB2)
Cn1c(=O)c(F)c(Nc2ccc(I)cc2F)c2c(=O)n(OC[C@H](O)CO)cnc21,0%,20%,17%,0%,10%,0%,0%,0%,3%,0%,36%,15%,0%,16%,5%,12%,14%,19%,20%,34%
COc1cc(Nc2ccnc3ccc(C(F)(F)F)cc23)cc(OC)c1OC [GW577382],32%,4%,0%,0%,0%,4%,16%,0%,27%,2%,61%,35%,27%,14%,2%,0%,10%,75%,10%,26%
OCCCNc1nccc(-c2c(-c3cccc(C(F)(F)F)c3)nn3cc(C(F)(F)F)ccc23)n1 [GW630813],37%,39%,0%,0%,0%,26%,0%,0%,26%,0%,5%,0%,5%,0%,0%,0%,0%,0%,0%,0%
CCS(=O)(=O)c1ccc(OC)c(Nc2ncc(-c3ccc(F)cc3)o2)c1.Cl [GW591947],25%,13%,6%,10%,0%,12%,0%,17%,4%,5%,0%,0%,0%,0%,0%,0%,0%,1%,11%,64%
Cc1c(Cn2c(C)nn3c(=O)cc(N4CCO[C@H](C)C4)nc23)cccc1C(F)(F)F [GSK2373690],0%,5%,23%,1%,1%,19%,20%,17%,10%,0%,4%,26%,0%,3%,1%,0%,22%,29%,8%,0%
COc1cc2ncn(-c3cc(OCc4ccncc4)c(C(N)=O)s3)c2cc1OC [GSK336313],0%,12%,0%,0%,0%,13%,19%,23%,24%,0%,21%,0%,12%,0%,0%,0%,4%,0%,7%,0%
CCC(=O)c1c(-c2ccccc2)c2cc(Cl)ccc2c(=O)n1Cc1cc(C(=O)NC2CC2)n(C)n1,49%,0%,0%,0%,3%,0%,48%,2%,0%,0%,4%,3%,8%,26%,0%,38%,11%,4%,7%,4%
COc1cc(Nc2nccc(N3CCC(NC(=O)C(C)c4ccc(Cl)cc4)C3)n2)cc(OC)c1OC (stereo not shown) [GSK1379757],29%,8%,0%,0%,0%,9%,0%,0%,23%,0%,4%,23%,0%,22%,0%,18%,2%,14%,0%,0%
Nc1n[nH]c2ncc(-c3ccccc3)cc12 [SB-517081],27%,0%,0%,34%,0%,17%,0%,30%,0%,18%,0%,2%,0%,0%,0%,0%,5%,10%,18%,14%
CCc1ccc(-c2ccc3c(c2)-c2nn(C)cc2S(=O)(=O)N3C)cc1,0%,0%,0%,0%,0%,0%,0%,0%,0%,0%,4%,25%,0%,0%,0%,0%,0%,0%,0%,0%
COc1ccc(-n2cnc3c(N)ncnc32)cc1 [SKF-97236],0%,0%,6%,43%,0%,1%,0%,0%,0%,31%,0%,13%,0%,0%,4%,0%,1%,10%,19%,0%
CN(C)c1cc(-c2ccc3c(N)n[nH]c3c2)nc(N)n1 [GSK2219329],7%,5%,0%,36%,0%,9%,5%,67%,43%,0%,15%,0%,4%,8%,0%,0%,0%,3%,14%,0%
CCC(=O)c1c(-c2ccccc2)c2cc(Cl)ccc2c(=O)n1Cc1cc(S(C)(=O)=O)n(CCC(C)(C)O)n1,0%,17%,11%,14%,2%,27%,11%,62%,31%,19%,0%,22%,4%,17%,11%,34%,10%,12%,6%,18%
Cc1nn2c(=O)cc(N3CCOCC3)nc2n1Cc1cccc(Cl)c1Cl [GSK2342769],12%,0%,0%,0%,0%,26%,29%,0%,25%,0%,10%,10%,0%,21%,0%,18%,0%,6%,0%,0%
O=C1NC(=O)C(c2ccccc2)=C1Nc1cccc(O)c1 [SB-390534],0%,0%,0%,5%,0%,25%,0%,0%,7%,0%,24%,0%,8%,0%,0%,10%,16%,0%,0%,0%
Cc1ccc(Oc2ccc(Nc3ncnc4cc[nH]c34)cc2C)cn1,22%,0%,0%,0%,0%,0%,0%,0%,71%,13%,13%,16%,3%,22%,16%,26%,0%,0%,5%,7%
CCC(=O)c1c(-c2ccccc2)c2cc(Cl)ccc2c(=O)n1Cc1cc(S(C)(=O)=O)n(CC(F)F)n1,0%,0%,0%,0%,0%,0%,13%,17%,1%,0%,2%,0%,7%,2%,0%,2%,0%,0%,0%,0%
CCc1nc(-c2cccc(C)c2)c(-c2ccncc2)s1,0%,79%,0%,0%,0%,0%,0%,0%,0%,9%,0%,17%,4%,6%,2%,0%,0%,0%,8%,2%
Cc1nnc(-c2ccc(C)c(-c3ccc(C(=O)O)cc3)c2)o1 [GW608005],21%,0%,0%,0%,1%,20%,0%,8%,22%,0%,0%,0%,0%,18%,0%,9%,0%,0%,8%,0%

SMILES,%Inh (DLK),%Inh (DMPK2),%Inh (DMPK),%Inh (DRAK1),%Inh (DRAK2),%Inh (DYRK1A),%Inh (DYRK1B),%Inh (DYRK2),%Inh (EGFR),%Inh (EIF2AK1),%Inh (EPHA1),%Inh (EPHA2),%Inh (EPHA3),%Inh (EPHA4),%Inh (EPHA5),%Inh (EPHA6),%Inh (EPHA7),%Inh (EPHA8),%Inh (EPHB1),%Inh (EPHB2)
CCS(=O)c1ccc(-c2coc3ccc(-c4nnc(C)o4)cc23)cc1 (stereo not shown),30%,0%,6%,0%,0%,0%,7%,0%,5%,0%,5%,13%,4%,0%,4%,12%,0%,0%,0%,0%
Cc1nnc(-c2ccc3ncn(-c4ccc(S(C)=O)cc4)c3c2)o1 (stereo not shown),0%,0%,1%,3%,18%,0%,26%,7%,0%,0%,0%,0%,5%,46%,17%,50%,1%,0%,1%,15%
COc1cccc(C2=C(Nc3cccc(C(=O)O)c3)C(=O)NC2=O)c1 [SB-390770],0%,4%,0%,0%,0%,14%,0%,0%,12%,0%,9%,23%,0%,10%,0%,11%,0%,0%,8%,9%
COc1ccc(-c2coc3ccc(-c4nnc(SCc5cccc(C#N)c5)o4)cc23)cc1,1%,0%,0%,2%,7%,5%,0%,2%,0%,30%,7%,3%,2%,25%,21%,26%,0%,0%,0%,5%
O=C(Nc1n[nH]c2nc(-c3ccccc3)c(Br)cc12)C1CC1 [SB-708998],17%,0%,0%,5%,0%,8%,0%,1%,1%,34%,23%,27%,0%,11%,3%,9%,0%,15%,23%,9%
FC(F)(F)c1ccc(-c2ncn(CCCN3CCOCC3)c2-c2ccncc2)cc1 [SB-217780],0%,1%,28%,15%,6%,6%,0%,25%,19%,10%,6%,5%,0%,12%,0%,7%,0%,0%,0%,0%
Cl.c1ccc(Cn2cnc3cc(Nc4ncnc5ccccc45)ccc32)cc1 [GW272142],6%,11%,0%,0%,0%,17%,2%,21%,20%,0%,4%,0%,0%,12%,0%,10%,0%,10%,0%,0%
Cc1nc(N(C)[C@H]2CN(C(=O)CC#N)CC[C@H]2C)c2cc[nH]c2n1,0%,5%,0%,0%,0%,0%,0%,7%,0%,0%,0%,0%,28%,20%,2%,0%,10%,12%,8%,0%
COc1cc2nccc(Nc3ccc(OCc4ccc(NC(C)=O)cc4)cc3)c2cc1OC.Cl [GW440135],27%,0%,0%,7%,0%,15%,1%,4%,18%,17%,19%,16%,0%,13%,0%,16%,5%,5%,6%,0%
COc1cccc(-n2cnc3c(N)ncnc32)c1 [SKF-97416],17%,7%,11%,37%,0%,12%,2%,39%,18%,35%,9%,0%,4%,4%,3%,0%,0%,0%,0%,19%
COC(=O)c1c(-c2ccccc2)c2cc(C)ccc2c(=O)n1Cc1ccccc1,0%,0%,0%,0%,0%,0%,6%,0%,0%,0%,0%,0%,14%,61%,0%,75%,0%,0%,0%,2%
O=C(Nc1n[nH]c2cc(-c3ccccc3F)ccc12)C1CC1 [SB-733371],0%,0%,0%,0%,0%,4%,0%,3%,0%,0%,22%,0%,19%,0%,0%,5%,0%,22%,4%,0%
CC(C)(C)c1ccc(C(=O)Nc2cn3cc(-c4ccccc4)ccc3n2)cc1,0%,0%,0%,0%,0%,0%,0%,37%,5%,0%,0%,0%,6%,6%,0%,0%,0%,0%,11%,0%
C[C@@H]1CC[C@H](C(=O)NC2CCCCC2)CN1c1cc(-c2ccc3c(N)n[nH]c3c2)nc(N)n1 [GSK2291363],31%,23%,0%,20%,0%,23%,6%,20%,45%,0%,6%,23%,18%,12%,11%,10%,8%,22%,26%,8%
COC(=O)c1c(-c2ccccc2)c2cc(Br)ccc2c(=O)n1Cc1ccc(S(C)(=O)=O)cc1,0%,5%,0%,3%,0%,20%,45%,44%,5%,13%,0%,22%,0%,33%,16%,45%,24%,23%,14%,21%
Cc1ccccc1COc1cc(-n2cnc3cc(Cl)ccc32)sc1C(N)=O [GW813349],0%,2%,0%,0%,1%,15%,34%,19%,2%,6%,9%,6%,0%,0%,0%,0%,0%,0%,14%,19%
Fc1cccc(CSc2nnc(-c3ccc4c(c3)CCO4)o2)c1,0%,9%,0%,27%,18%,62%,37%,7%,17%,26%,0%,0%,13%,0%,7%,0%,10%,11%,9%,23%
COc1cc(OC)cc(-c2cc3cnc(N)nc3nc2NC(=O)NC(C)(C)C)c1,4%,0%,16%,0%,0%,0%,16%,0%,–,4%,28%,0%,0%,0%,0%,0%,0%,0%,0%,0%
